For eight compounds, growth results are on record in PubChem BioAssay (NCI).

Among the test systems are 786-0 renal; MALME-3M melanoma; RXF 393 renal; EKVX NSCLC; SN12C renal; TK-10 renal; A498 renal; CCRF-CEM leukemia; RPMI-8226 leukemia; OVCAR-8 ovarian; OVCAR-5 ovarian; OVCAR-4 ovarian; SK-OV-3 ovarian; IGROV1 ovarian; NCI/ADR-RES ovarian; T-47D breast; MDA-MB-435 melanoma; MCF7 breast; HCT-116 colon; HOP-92 NSCLC.
Holding throughout (assay): NCI-60 one-dose screen, 48 h (100 = growth as untreated, 0 = no growth, -100 = all killed)
Conditions in all cases: 10 µM

About 83,000 compounds went through this panel and 20% of them were active in at least one assay; those are over-represented in the sample as a whole.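 Activity criterion: percent growth below 10, measured after cells in 96-well plates were exposed to a single compound concentration for 48 hours.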 A number with no mark means an inactive call. Active and inactive are the calls of the source.

For the compound `COC(=O)C[C@](O)(CCCC(C)C)C(=O)O[C@H]1C(OC)=C[C@@]23CCCN2CCc2cc4c(cc2[C@@H]13)OCO4`, the growth in the test with 786-0 renal was 2.04% (active); in the test with MALME-3M melanoma, -38.5% (active); in the test on RXF 393 renal, -8.52% (active); with EKVX NSCLC, 14.2%; with SN12C renal, 6.06% (active); in the test on TK-10 renal, 4.08% (active). For the same compound, the growth is -17.2% (active) with A498 renal; 0.557% (active) in the test with CCRF-CEM leukemia; -20.7% (active) in the test on RPMI-8226 leukemia; -21.3% (active) with OVCAR-8 ovarian; 5.45% (active) in the test on OVCAR-5 ovarian; -9.31% (active) in the test on OVCAR-4 ovarian. Besides, the growth with SK-OV-3 ovarian was 0.521% (active); with IGROV1 ovarian it was 8.76% (active); in the test with NCI/ADR-RES ovarian, 14.1%; with T-47D breast, 2.21% (active); in the test with MDA-MB-435 melanoma, 1.79% (active); in the test with MCF7 breast it was -6.98% (active). Besides, the growth in the test with HCT-116 colon is -7.84% (active).
On to `O=C([Se]C1C=CCCC1)c1ccc(C(=O)[Se]C2C=CCCC2)s1` (centres undefined), for which the growth in the test on HOP-92 NSCLC is -39.7% (active); in the test on 786-0 renal it was -92.7% (active); with MALME-3M melanoma, -85.7% (active); in the test with RXF 393 renal, -92% (active); in the test on EKVX NSCLC, -89.9% (active); in the test with SN12C renal, -81.8% (active). The growth in the test on TK-10 renal is -80.9% (active); in the test on A498 renal it was 20.6%; in the test with CCRF-CEM leukemia, -36.7% (active); in the test on RPMI-8226 leukemia, -43.1% (active); in the test with OVCAR-8 ovarian it was -97.6% (active); in the test on OVCAR-5 ovarian, -89.2% (active). The growth is -95.3% (active) in the test with OVCAR-4 ovarian; -97.5% (active) in the test on SK-OV-3 ovarian; -90.4% (active) with IGROV1 ovarian; -81.4% (active) with NCI/ADR-RES ovarian; -48.1% (active) in the test on T-47D breast; -61.2% (active) in the test with MDA-MB-435 melanoma. In addition, the growth is -37.1% (active) in the test with MCF7 breast and -43.1% (active) in the test with HCT-116 colon.
`O=C(/C=C/c1cccc(Br)c1)c1nc2ccccc2n1Cc1ccc(Br)cc1`: the growth with HOP-92 NSCLC was -48.8% (active); with 786-0 renal, -79% (active); in the test with MALME-3M melanoma, -36.5% (active); with RXF 393 renal, -81.2% (active); in the test on EKVX NSCLC it was -54.8% (active); with SN12C renal, -10.1% (active). Further, the growth in the test with TK-10 renal was 10.4%; in the test with A498 renal, 81.5%; in the test on CCRF-CEM leukemia, -15.6% (active); in the test with RPMI-8226 leukemia, -34.8% (active); in the test on OVCAR-8 ovarian, -8.23% (active); in the test on OVCAR-5 ovarian it was -50.4% (active). For the same compound, the growth was 35.3% in the test on OVCAR-4 ovarian; 65.4% in the test with SK-OV-3 ovarian; -8.02% (active) in the test with IGROV1 ovarian; -48.8% (active) in the test with NCI/ADR-RES ovarian; -0.946% (active) in the test on T-47D breast; -31.2% (active) in the test with MDA-MB-435 melanoma. In addition, the growth is -32.8% (active) with MCF7 breast and -96% (active) with HCT-116 colon.
As to `COc1cc(OC)c(S(=O)(=O)N(CCCl)CCCl)cc1C(=O)/C=C/c1ccc(C)cc1`, the growth with HOP-92 NSCLC is 70.5%; in the test with 786-0 renal, 14.2%; in the test with MALME-3M melanoma, 83.5%; with RXF 393 renal, -17.9% (active); in the test with EKVX NSCLC it was 89.5%; with SN12C renal, 53.6%. The growth is 106% in the test on TK-10 renal; 110% in the test on A498 renal; 70.7% with CCRF-CEM leukemia; 59.9% in the test with RPMI-8226 leukemia; 54.2% in the test with OVCAR-8 ovarian; 91.7% in the test with OVCAR-5 ovarian. Moreover, the growth with OVCAR-4 ovarian is 52.2%; in the test with SK-OV-3 ovarian it was 74.5%; with IGROV1 ovarian, 86.8%; with NCI/ADR-RES ovarian it was 63.2%; in the test with T-47D breast, 88%; with MDA-MB-435 melanoma, 79.5%. The growth was 63.6% in the test on MCF7 breast and 58% in the test with HCT-116 colon.
For `C#CC[Se]C(=O)c1ccc(C(=O)[Se]CC#C)s1`, the growth was 157% in the test with HOP-92 NSCLC; 82.2% in the test on 786-0 renal; 98.1% in the test on MALME-3M melanoma; 101% in the test on RXF 393 renal; 48.4% in the test on EKVX NSCLC; 85.9% in the test on SN12C renal. Also, the growth with TK-10 renal is 84.8%; with A498 renal, 101%; with CCRF-CEM leukemia, 77.4%; in the test with RPMI-8226 leukemia, 86%; in the test on OVCAR-8 ovarian, 75.6%; in the test on OVCAR-5 ovarian, 81.3%. Besides, the growth in the test with OVCAR-4 ovarian was 103%; with SK-OV-3 ovarian, 110%; in the test with IGROV1 ovarian it was 85.5%; with NCI/ADR-RES ovarian, 76.1%; in the test with T-47D breast it was 88.8%; with MDA-MB-435 melanoma it was 95.8%. For the same compound, the growth in the test on MCF7 breast is 91.5%; in the test on HCT-116 colon, 14%.
Turning to `C#CCCCN(CCNc1ccnc2cc(Cl)ccc12)C(=O)CCC(=O)O[C@@H]1O[C@@H]2OC3(C)CC[C@H]4[C@H](C)CC[C@@H]([C@H]1C)[C@@]24OO3`, the growth with HOP-92 NSCLC was 27.3%; in the test on 786-0 renal, 46.9%; in the test with MALME-3M melanoma, 20.3%; in the test on RXF 393 renal, 34.3%; in the test on EKVX NSCLC, 42.3%; in the test on SN12C renal, 36.1%. The growth in the test on TK-10 renal was 50.1%; in the test on A498 renal, 96%; with CCRF-CEM leukemia, 24.4%; in the test with RPMI-8226 leukemia it was 24.9%; with OVCAR-8 ovarian, 17%; with OVCAR-5 ovarian, 45.1%. Besides, the growth in the test with OVCAR-4 ovarian was 41.3%; in the test on SK-OV-3 ovarian it was 79.3%; with IGROV1 ovarian, 41.1%; with NCI/ADR-RES ovarian it was 16.2%; in the test with T-47D breast it was 27.9%; in the test on MDA-MB-435 melanoma, 21.2%. Besides, the values for the growth in the test on MCF7 breast and in the test with HCT-116 colon were 14.2% and 19.4%, respectively.
As for `CC[C@]12C=CCN3CC[C@@]4(c5ccc(OC)cc5N(C)[C@H]4[C@@](O)(C(=O)OC)[C@@H]1OC(=O)CCC[P+](c1ccc(C)cc1)(c1ccc(C)cc1)c1ccc(C)cc1)[C@@H]32`, the growth is -83.2% (active) with HOP-92 NSCLC; -88% (active) in the test on 786-0 renal; -94.4% (active) with MALME-3M melanoma; -82.8% (active) in the test on RXF 393 renal; -94.7% (active) in the test with EKVX NSCLC; -88.1% (active) in the test on SN12C renal. In addition, the growth in the test with TK-10 renal is -88.5% (active); in the test on A498 renal, -88.6% (active); in the test on CCRF-CEM leukemia, -67% (active); in the test on RPMI-8226 leukemia, -56.3% (active); in the test on OVCAR-8 ovarian, -85% (active); with OVCAR-5 ovarian it was -95.9% (active). Besides, the growth with OVCAR-4 ovarian was -73.5% (active); with SK-OV-3 ovarian, -81% (active); with IGROV1 ovarian, -89.5% (active); in the test with NCI/ADR-RES ovarian, 18.1%; in the test with T-47D breast it was -78.4% (active); in the test on MDA-MB-435 melanoma, -57.5% (active). Further, the growth in the test with MCF7 breast is -76.3% (active); in the test on HCT-116 colon, -93.4% (active).
For the compound `CC1=C(CCC=O)C2=C(C)C3(CC3)[C@@](C)(O)C(=O)C2=C1`, the growth in the test with HOP-92 NSCLC was -64.3% (active); with 786-0 renal, -48.9% (active); in the test on MALME-3M melanoma, -96% (active); with RXF 393 renal, -95.3% (active); in the test on EKVX NSCLC it was -81.6% (active); in the test with SN12C renal, -82.3% (active). Also, the growth with TK-10 renal is -91.6% (active); in the test on A498 renal, -56.8% (active); with CCRF-CEM leukemia, -15.3% (active); in the test with RPMI-8226 leukemia, 1.91% (active); with OVCAR-8 ovarian, -73.4% (active); in the test on OVCAR-5 ovarian, -95.8% (active). Moreover, the growth was -97.4% (active) in the test with OVCAR-4 ovarian; -62% (active) with SK-OV-3 ovarian; -79.5% (active) in the test with IGROV1 ovarian; -43.5% (active) in the test on NCI/ADR-RES ovarian; -41.3% (active) in the test with T-47D breast; -88.8% (active) in the test on MDA-MB-435 melanoma. The growth in the test with MCF7 breast is -44.2% (active); in the test on HCT-116 colon, -63.9% (active).
